Assay outcomes from PubChem BioAssay.
In the library only some 4.9% were active in any assay of this set; here they are far more common.
CSC inhib – cancer stem cell inhibition | cancer stem cell-like cells viability, luminescence | AID 2717 | inhibition, % at 7.5 µM | hit rate 1.1% among 300,000; in the data active = inhibition above about 75%; inconclusive = no clear call, values can overlap the other calls; tested in HMLE shEcad cells
Beta cell apopt – beta cell apoptosis inhibition | INS-1E cytokine-induced death, ATP luminescence, 48 h; percent of positive-control rescue, neutral wells zero | protection from apoptosis, % (test concentration not listed) | hit rate 0.8% among 300,000;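 active = Every replicate reaches about 75%, or at least half do and their mean reaches it too, limit read from the data; inconclusive = At least half of replicates reach the limit but their mean does not; inactive = Under half of replicates reach the limit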;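 note: higher means more ATP so stronger rescue from cytokine killing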
PP5 primary – inhibitors of human protein phosphatase 5 (PP5); P53041; purified PP5c, OMFP substrate fluorescence; inhibition, % at 6.7 µM; hit rate 0.18% among 320,000;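 active = inhibition above the campaign's mean inhibition across all tested compounds plus 3 SD, cut at about 9.5% in these data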
Target sequence (P53041 whole entry, looked up): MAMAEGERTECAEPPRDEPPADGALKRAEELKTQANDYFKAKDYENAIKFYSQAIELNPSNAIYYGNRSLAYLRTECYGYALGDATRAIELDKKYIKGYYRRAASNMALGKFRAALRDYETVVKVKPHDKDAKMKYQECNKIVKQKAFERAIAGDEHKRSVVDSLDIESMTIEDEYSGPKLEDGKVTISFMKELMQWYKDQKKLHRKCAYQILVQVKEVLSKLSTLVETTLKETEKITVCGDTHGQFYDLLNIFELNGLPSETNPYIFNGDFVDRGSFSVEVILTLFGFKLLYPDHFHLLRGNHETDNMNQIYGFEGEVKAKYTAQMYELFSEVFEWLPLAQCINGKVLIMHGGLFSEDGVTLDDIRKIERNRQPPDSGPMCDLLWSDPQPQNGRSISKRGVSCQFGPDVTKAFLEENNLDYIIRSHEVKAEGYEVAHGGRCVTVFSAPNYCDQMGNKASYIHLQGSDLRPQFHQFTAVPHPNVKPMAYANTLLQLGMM
PP1 counter – counter-screen for PP5 inhibitors: inhibitors of human PP1-alpha; P62136; purified PP1alpha, OMFP fluorescence; inhibition, % at 6.7 µM; hit rate 0.9% among 320,000; AID 2235;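 active = inhibition above the mean inhibition of all tested compounds plus 3 SD, computed separately for each screening campaign, cut at about 15% in these data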
Mdm2-MdmX inh – disrupts the human Mdm2-MdmX interaction; inhibition, % at 8 µM; hit rate 3% among 330,000; SaOS-2 split-luciferase Mdm2/MdmX complementation, luminescence;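 active = inhibition of at least 50% at 8 µM in the primary screen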
Calb FLC – affects C. albicans growth with fluconazole; C. albicans CaCi-2 (fluconazole-resistant clinical isolate) + fluconazole, Alamar Blue growth, 48 h; growth inhibition, % (test concentration not listed); hit rate 0.57% among 300,000; AID 1979;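 active = growth inhibition above about 58% in most replicates, limit read from the data, passing the limit was not always enough; inconclusive = exactly half the replicates above a set limit; inactive = most replicates below a set limit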;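 note: all wells also contain fluconazole at 8 µg/ml as a sub-toxic cotreatment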
Of the large screens only hits and unclear results are named; the others gave an inactive call.

C/C(=N/Nc1ccc(C)cc1)C1(C)N(O)C(C)(C)C(c2ccco2)=[N+]1[O-] (configuration not stated)	Calb FLC 111.9
Cc1cc(N2CCN(c3nc4ccccc4s3)CC2)n2ncnc2n1	Beta cell apopt 87
COC(=O)C1CCN(C(=O)c2cc(-c3ccc(Cl)s3)nc3ccccc23)CC1	Beta cell apopt 100.8 (no result: CSC inhib, Calb FLC)
Cc1cccc2sc(N(CCN(C)C)C(=O)C3CCN(S(=O)(=O)c4cccs4)CC3)nc12	none (no result: CSC inhib)
O=C(Nc1cccc(-c2cn3c(n2)SCC3)c1)c1ccc(Br)o1	Calb FLC 121
Nc1nnc(SCC(=O)OCC(=O)NC2CCCCC2)s1	CSC inhib 92
O=c1oc2ccccc2cc1-c1ccc(O)cc1	none
O=C(CSc1nc(Cc2ccccc2)nc2ccccc12)Nc1nc2c(s1)CCCC2	none (no result: CSC inhib, Beta cell apopt)
Cc1ccnc(NC(=O)C2CCCN(S(=O)(=O)c3ccc4[nH]c(=O)ccc4c3)C2)c1 (configuration not stated)	none (no result: Beta cell apopt)
CCOC(=O)c1c(NC(=O)C(=O)N/N=C/c2ccccc2O)sc2c1CCCCC2	CSC inhib 82.9
Cc1ccc(NC(=S)N/N=C/c2c(C)[nH]c3ccccc23)cc1	CSC inhib 96.9, Calb FLC inconclusive
COc1ccc(-n2cc(-c3ccc(OC(F)F)cc3)[n+]3c2CCCCC3)cc1	Beta cell apopt 103
CCC(C)Sc1ccc(-c2nc3cnccn3c2NC2CCCCC2)cc1 (configuration not stated)	CSC inhib 125.5
S=c1nc[nH]c2c1cnn2Cc1ccccc1	Calb FLC 94 (no result: PP5 primary, PP1 counter)
COc1ccc(OC)c(CNS(=O)(=O)c2cc(-c3cc(C)no3)ccc2OC)c1	none
CCOc1cccc(N(C(=O)CNC(=O)c2ccco2)C(C(=O)NCC2CCCO2)c2ccccc2)c1 (configuration not stated)	none
Nc1ccc(N=Nc2ccccc2)c2ccccc12	CSC inhib 81.2
CCOC(=O)c1c(NC(=O)CN2CCN(C)CC2)sc(C(=O)Nc2ccccc2)c1C	CSC inhib 79
CC1=NOC(=O)/C1=C\c1ccc(-c2ccc(Br)cc2)o1	none (no result: CSC inhib, Beta cell apopt, PP5 primary, PP1 counter, Mdm2-MdmX inh)
CCCN1CCCc2cc(CN)ccc21	Beta cell apopt 98
CCCCCCCCCC[n+]1cccc2c3ccccc3ccc21	Calb FLC 101 (no result: CSC inhib, Beta cell apopt, PP5 primary, PP1 counter, Mdm2-MdmX inh)
O=[N+]([O-])c1ccc(N/N=C/c2cccc(O)c2)cc1	none
COc1ccc(CC(=O)N2CCN(c3ccccc3)CC2)cc1	none (no result: Beta cell apopt)
O=C(CN1CCOCC1)Nc1cccc(C(=O)Nc2cccc(C(F)(F)F)c2)c1	none
CCCCN(C)CCNC(=O)c1cc2c(-c3ccccc3F)nn(C)c2s1	Beta cell apopt 96.7
CCOC(=O)N1CCN(C/C(Cl)=C/c2ccccc2)CC1	none
CCc1ccc(S(=O)(=O)Nc2ccc(O)c3ccccc23)cc1	CSC inhib 92, Beta cell apopt inconclusive
O=c1cc(N2CCCCC2)c(-c2ccccc2)nn1Cc1cccc(Cl)c1	CSC inhib 88 (no result: Beta cell apopt)
Cc1c(C(=O)Nc2ccc(-c3nnc4n3CCCCC4)cc2)oc2c1ccc1ccccc12	CSC inhib 117
O=C(/C=C/c1cccc([N+](=O)[O-])c1)c1ccc([N+](=O)[O-])o1	Beta cell apopt 133.5 (no result: Mdm2-MdmX inh)
Cc1[nH]c(C)c(S(=O)(=O)N2c3ccccc3CC2C)c1C(=O)N1CCCCC1 (configuration not stated)	none
O=C(NCc1cccc(F)c1)C1CCC(=O)N(C2CC2)C1 (configuration not stated)	none
CCCCNC(=O)c1ccccc1NC(=O)CCC	none
Cc1ccc(NNC(=O)c2ccno2)cc1Cl	CSC inhib 97, Beta cell apopt 99
Cc1onc(-c2ccccc2Cl)c1C(N)=O	none
COc1ccc(OC)c(S(=O)(=O)Nc2ccc(O)c3ccccc23)c1	Beta cell apopt 103
O=C(Nc1ccc(NC(=O)c2cccc([N+](=O)[O-])c2)cc1)c1cccc([N+](=O)[O-])c1	none
O=C(CCS(=O)(=O)c1ccccc1)Nc1ccccn1	none (no result: CSC inhib)
O=C(NNC(=S)Nc1ccc(F)c(Cl)c1)c1ccccc1Br	Calb FLC 107
Cc1cc2occ(CC(=O)NCc3cccs3)c2cc1C(C)C	none
